Bioassay records from PubChem.
TDP1 block – blocks human tyrosyl-DNA phosphodiesterase 1; Potency, µM (top dose mostly 130 µM), inactives show top-dose activity change, negative = inhibition, most hits filed as inhibitors; 350,000 tested, 0.28% active; recombinant TDP1, AlphaScreen DNA substrate cleavage; AID 485290; further: nearly all actives have a fitted effect of over 40% in size
Target sequence (Q9NUW8 whole entry, looked up): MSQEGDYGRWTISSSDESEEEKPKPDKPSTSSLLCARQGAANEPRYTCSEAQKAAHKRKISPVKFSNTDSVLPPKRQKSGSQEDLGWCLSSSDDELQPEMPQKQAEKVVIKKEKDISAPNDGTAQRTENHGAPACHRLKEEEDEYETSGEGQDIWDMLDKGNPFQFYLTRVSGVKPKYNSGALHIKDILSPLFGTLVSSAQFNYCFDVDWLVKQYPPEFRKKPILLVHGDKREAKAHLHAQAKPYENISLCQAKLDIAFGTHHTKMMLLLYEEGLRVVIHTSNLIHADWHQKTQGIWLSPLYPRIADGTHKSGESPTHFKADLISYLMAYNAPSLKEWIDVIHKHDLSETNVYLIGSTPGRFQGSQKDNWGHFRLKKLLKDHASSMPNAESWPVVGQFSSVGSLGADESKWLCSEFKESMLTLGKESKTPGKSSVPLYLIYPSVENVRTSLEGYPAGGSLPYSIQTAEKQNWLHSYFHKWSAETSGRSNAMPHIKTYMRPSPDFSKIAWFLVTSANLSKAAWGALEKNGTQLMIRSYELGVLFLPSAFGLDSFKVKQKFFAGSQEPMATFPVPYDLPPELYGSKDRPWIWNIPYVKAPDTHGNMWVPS
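Tdp1 1 nM final; 15 min RT w/ cpd; substrate 15 nM, 5 min; beads 10 ug/ml, 10 min; AlphaScreen read. Neg ctrl: no enzyme.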
TDP1 cell CPT – growth inhibition of DT40 Tdp1-/-;hTDP1 cells with camptothecin (screen for TDP1 inhibitors). 420,000 tested, 12% active. chicken DT40 Tdp1-/-;hTDP1 cells + 20 nM CPT, ATP luminescence, 48 h. Potency, µM (doses to about 46.2 µM), for inactives: at the top dose activity change, negative = growth inhibition, most hits filed as inhibitors. AID 686979; further: nearly all actives have a fitted effect of over 55% in size
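Chicken DT40 Tdp1-/- cells stably complemented with human TDP1 were seeded at 400 cells/well in medium containing 20 nM camptothecin, exposed to pin-transferred compounds, and grown at 37 °C for at least 48 hr. Viability was read as ATP luminescence.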
RORg inh – ROR gamma (mouse) transcription inhibition | Drosophila S2 Gal4-RORgamma UAS-luciferase reporter, 20 h | Potency, µM (series often up to 53.6 µM), without a hit: top-dose activity change, negative = inhibition, actives largely listed as inhibitors | 310,000 tested, 5.4% active; further: nearly all actives have a fitted effect of over 60% in size
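Luciferase reporter read in Schneider cells carrying Gal4-RORγ (mouse) and UAS-Photinus luciferase; cells given compound 1 h before 700 uM copper sulfate induction, then incubated 20 h at ambient temperature.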
VP16 counter – Gal4-VP16 reporter inhibition counter-screen | 310,000 tested, 3.5% active | Potency, µM (highest dose often 53.6 µM), for inactives: at the top dose activity, negative = inhibition, most hits filed as inhibitors | Drosophila S2 Gal4-VP16 UAS-luciferase, luminescence, 20 h;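 further: Gal4-VP16 expression switched on by copper sulfate through the metallothionein promoter; nearly all actives have a fitted effect of over 50% in size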
TDP1 cell noCPT – qHTS for Inhibitors of human tyrosyl-DNA phosphodiesterase 1 (TDP1): qHTS in cells in absence of CPT | AID 686978, 2013 | Potency, µM (doses to about 46.2 µM), inactives show at the top dose activity change, negative = growth inhibition, usual class: inhibitors | 420,000 tested, 15% active | DT40 Tdp1-/- hTDP1 cells, no CPT, ATP luminescence, 48 h; further: nearly all actives have a fitted effect of over 55% in size
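Luminescent ATP content (CellTiter-Glo) served as the growth readout. Knockout chicken DT40 cells expressing human TDP1 were exposed to compounds without camptothecin for a minimum 48 hr at 37 °C.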
* = called active by the depositor; ? = inconclusive; nt = not tested or not shown; [ ] = dose if it differs, or a comment. An excerpt weighted towards active compounds, which were near 19% of everything screened. The call rests on the fitted dose curve; in most records, active means well fitted curve in the direction sought with a large enough effect; inconclusive means small, poorly fitted or top-dose-only effect, or another doubt; inactive means no such curve, though single readings can be large; an effect the other way counts as inactive or inconclusive. On the % scale 0 is the no-effect control and ±100 the full control effect; potency means the concentration at half of the fitted maximal effect.

SMILES	TDP1 block	TDP1 cell CPT	RORg inh	VP16 counter	TDP1 cell noCPT
COc1ccc(CCNC(=O)C2CCN(c3nc4ccccc4nc3C(F)(F)F)CC2)c(OC)c1	5%	-29%	nt	nt	?
COc1cccc(CNC(=O)CN2C(=O)CC(c3ccccc3)=Nc3ccccc32)c1	0%	-26%	25%	-6%	1%
Cc1nn(C)c(C)c1S(=O)(=O)N(CC(=O)NCc1ccco1)c1ccc(C(C)C)cc1	3%	nt	-4%	-2%	nt
Cc1sc2ncnc(N=Nc3c(O)[nH]c4ccccc34)c2c1C	-5%	-8%	-6%[10 µM]	10%	23µM*
CC1CCCN(C(=O)Cn2nnc(-c3ccc(N(C)C)cc3)n2)C1 (centres undefined)	nt	5%	21%	-12%	-22%
c1ccc(Oc2nc(Oc3ccccc3)nc(N3CCOCC3)n2)cc1	1%	?	6%	3%	-28%
CC(=O)Oc1ccccc1C1=NN(C(=O)/C=C/c2ccccc2)C(c2ccccc2)C1 (centres undefined)	-3%	?	-27%	-12%	18µM*
COc1ccc(C(=O)NC(=S)NNC(=O)c2ccc(NC(C)=O)cc2)cc1Br	9%	?	7.9µM*	?	?
Cc1nc2ccc(Br)cn2c1NC(C)(C)C	2%[56.1 µM]	-20%	14µM*	?	-23%
COc1ccc(CC(=O)NCC(c2cccs2)S(=O)(=O)c2ccc(F)cc2)cc1 (centres undefined)	3%	?	nt	nt	?
COc1ccc(Cc2nnc(NC(=O)c3cc(OC)c(OC)c(OC)c3)s2)cc1	nt	?	-23%	3%	?
COc1cc(OC)c2c(-c3ccccc3)cc(=O)oc2c1C(CCN1CCCC(C)C1)c1ccc(N(C)C)cc1 (centres undefined)	11%	?	?	-28%	21µM*
CCOC(=O)c1cn(-c2c(Cl)cccc2Cl)c2cc(Cl)c([N+](=O)[O-])cc2c1=O	8%	?	?	2%	16µM*
CN1CCN(c2cc(-c3ccccc3)nc3cc(-c4ccc(F)cc4)nn23)CC1	3%	4.1µM*	-3%	-5%	5.8µM*
CCCCCCCCCCOC(=O)Cn1c(COc2ccccc2C)[n+](C)c2ccccc21	nt	1.6µM*	?	16µM*	1µM*
O=C(N/N=C\c1ccccn1)c1ccccc1O	3%	15µM*	2µM*	4.5µM*	?
Cc1ccc(S(=O)(=O)N2CCN(C(=O)c3sccc3C)CC2)cc1	-1%	0%	nt	nt	-18%
N#C/C(=C\c1ccco1)C(=O)NCc1ccccc1	4%	-4%	36%	10%	-10%
CC(=O)Nc1ccc(NC(=O)Cn2c(CC(=O)N3CCCC3)nc3ccccc32)cc1	4%	-20%	-15%	2%	-9%
CCOc1ccc(S(=O)(=O)N2CCN(C(=O)c3cc(S(=O)(=O)N4CCOCC4)ccc3C)CC2)cc1	-2%	-28%	nt	nt	-25%
S=c1nc(NCc2cccc(Cl)c2)c2ccccc2[nH]1	nt	-8%	4µM*	8.9µM*	-2%
COc1ccccc1NS(=O)(=O)c1cccc(C(=O)N/N=C/c2ccc([N+](=O)[O-])o2)c1	-9%[0.505 µM]	3.7µM*	nt	nt	2.9µM*
COc1ccc(CNC(=O)c2cccc(S(=O)(=O)N3CCCCC3)c2)cc1OC	-5%	13µM*	nt	nt	?
COc1cc(OC)cc(C(=O)Nc2cccc(-c3cn4ccsc4n3)c2)c1	9%	13µM*	nt	nt	18µM*
Nn1c(C2CCC2)nc2ccccc2c1=O	nt	4%	-25%	-1%	5%
SMILES	TDP1 block	TDP1 cell CPT	RORg inh	VP16 counter	TDP1 cell noCPT
CCOC(=O)c1ccc(NC(=O)c2c(NCc3ccc(OC)c(OC)c3OC)sc3c2CCC(C)C3)cc1 (centres undefined)	10%	?	nt	nt	26µM*
CCOC(=O)c1c(C)nc(C)c(C(=O)OCC)c1-c1ccc(OC)cc1	3%	?	30%	0%	?
COc1ccc(C(C[N+](=O)[O-])c2c(C)[nH]n(-c3ccccc3)c2=O)cc1 (centres undefined)	nt	13µM*	13µM*	?	16µM*
COC(=O)[C@]12CCCCC=C1N(Cc1cccc3ccccc13)C(=O)[C@H](CC(=O)N1CCCCC1)C2	nt	?	nt	nt	23µM*
Cc1cc(C(=O)COC(=O)Cn2cnc3c2c(=O)n(C)c(=O)n3C)c(C)n1C	-2%	-7%	-35%	1%	-20%
COC(=O)c1sc(-c2ccc(Cl)cc2)cc1NC(=O)COCC(=O)O	7%	-9%	7%	9%	-15%
CC1CN(C(=O)c2cccc(COc3ccc(Br)cc3)c2)CC(C)O1 (centres undefined)	-1%	21µM*	?	1%	13µM*
Brc1cccc(-c2nnc3n2CCCCC3)c1	4%	8%	-11%	-1%	-29%
Cc1csc2c(N3CCN(C(=O)NC(C)(C)C)CC3)ncnc12	3%	15µM*	30%	-11%	18µM*
Oc1ccccc1/C=N/n1c(-c2ccccc2)n[nH]c1=S	nt	0%	11µM*	-20%	-3%
CC1=NN(c2ccccc2)C(=O)/C1=C/C=C/c1ccc(N(C)C)cc1	12%	23µM*	-12%	-12%	23µM*
CCc1ccc(NC(=O)N(Cc2c[nH]c3ccccc23)C2CCCCCC2)cc1	5%	21µM*	nt	nt	7.3µM*
Cc1ccc(S(=O)(=O)N2c3cc(C)ccc3OCC2C(C)(C)C)cc1 (centres undefined)	-1%	?	45%	-19%	?
CC(C)n1c(SCC(=O)Nc2nncs2)nnc1-c1ccco1	11µM*	4%	0%	-4%	0%
CCn1c(CSCc2ccccc2)n[nH]c1=S	5%	?	4µM*	?	?
O=C(NCc1cccc(Br)c1)c1ccc(NC(=O)N2CCCCc3ccccc32)cc1	-1%	-25%	nt	nt	?
CCc1nn(CC(=O)NCCCN(C)C2CCCCC2)c(=O)c2cc3occc3n12	-1%	-6%	-16%	11%	21%
Cc1cc(-c2ccccc2)nc(N(C)NC(=O)c2c(F)cccc2F)c1S(C)(=O)=O	-5%	?	26%	5%	23µM*
Cc1ccc(C(=O)c2cn(Cc3ccccc3C)c3nc(C)ccc3c2=O)cc1	5%	21µM*	nt	nt	21µM*
CCOC(=O)c1ccc(NC(=O)CN2CCN(CCN=CC3=C(O)CC(C)(C)CC3=O)CC2)cc1	-2%	13%	-12%	-6%	-7%
CCn1c2ccccc2c2cnc(N=CN(C)C)c(C#N)c21	0%	?	-6%	0%	15µM*
Cc1ccccc1CN(C)C[C@H]1OCc2cnnn2CCCC(=O)N([C@@H](C)CO)C[C@@H]1C	nt	-1%	nt	nt	-5%
Cc1nn(CC(O)COc2ccc3c(c2)CCC3)c(C)c1Br (centres undefined)	2%	?	-2%	-29%	?
O=C1CN(S(=O)(=O)c2ccc(Cl)cc2C(F)(F)F)CCN1	0%	3%	-15%	-9%	3%
